# LMP1 NFkB inh: Epstein-Barr LMP1 NF-kappaB reporter inhibition. LMP1-induced NF-kappaB luciferase reporter cells, luminescence. inhibition, % at 12.5 µM. 350,000 tested, 0.69% active; in the data active = inhibition above about 41%; inconclusive = no clear call, values can overlap the other calls;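 also: 0% = neutral control wells and 100% = reference inhibitor control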
# Statin myotox sup: suppressors of simvastatin-induced myotoxicity in C2C12 myotubes. ATP luminescence, 48 h; scaled: DMSO 0, geranylgeraniol control 100. AID 602340. rescue of ATP level, % at 7.49 µM. 330,000 tested, 0.78% active;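 active = mean ATP rescue above about 67%, or every replicate alone reaching that limit, limit read from the data, passing the limit was not always enough; inconclusive = no clear call, values can overlap the other calls; inactive = mean under the limit and some replicate under it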;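 also: myotubes were challenged with 10 µM simvastatin during compound exposure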
# TRPM1 prom inh: inhibitors of MITF-driven TRPM1 promoter in melanoma cells; AID 488899; inhibition, % at 12.5 µM; 330,000 tested, 0.83% active; SK-MEL-5 TRPM1 promoter luciferase, 24 h;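 active = mean inhibition across replicates of 60% or more, whatever share of single replicates reaches that level; inconclusive = some that reach 60%, reason not given; inactive = mean inhibition across replicates below 60%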
# MITF TRPM1 HTS: activators of MITF-driven TRPM1 promoter activity in SK-MEL-5 cells | activation, % at 12.5 µM | 300,000 tested, 0.75% active | SK-MEL-5 TRPM1-promoter luciferase, 24 h; % of positive control, neutral wells = 0;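 active = mean activation of at least 80% with every replicate also reaching 80%; inconclusive = mean reaches 80% but some replicate falls short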;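 also: 0% = neutral control wells and 100% = parthenolide positive control wells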
# esBAF inh: SWI/SNF esBAF complex inhibition. mouse ES cells, Bmi1-luciferase knock-in reporter, 24 h; 100% = twice the neutral-well signal. reporter increase, % at 12.5 µM. 350,000 tested, 2% active. AID 602393; in the data active = activation above about 40%; inconclusive = no clear call, values can overlap the other calls;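 also: 0% = median of the plate's neutral control wells and 100% = double that signal; a rise in the Bmi1 reporter signal indicates esBAF inhibition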
# Wnt bcat act: Wnt/beta-catenin pathway activation; 300,000 tested, 1.2% active; AID 743398; Wnt/beta-catenin reporter cell assay, activator, plate reader; activation, % at 9.35 µM; in the data active = activation above about 30%, passing the limit was not always enough; inconclusive = no clear call, values can overlap the other calls;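 also: 0% = neutral control wells and 100% = positive control wells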
# Active calls of the source: *; ? = inconclusive; . = not tested or not shown. Sampled rows, rich in hits. Any-hit rate of the full collection: about 4%.
SMILES,LMP1 NFkB inh,Statin myotox sup,TRPM1 prom inh,MITF TRPM1 HTS,esBAF inh,Wnt bcat act
CCOC(=O)C1=NN2C(O)C3(C)CC(C(=O)OCC)=NN3C(O)C2(C)C1 (configuration not stated),-6,2,.,.,0,1
COc1ccc(C(=O)COc2ccc(F)cc2)c(O)c1,-16,-22,-68,74,68*,0
COc1ccc(S(=O)(=O)N2CCN(CC(=O)Nc3cc(OC)cc(OC)c3)CC2)cc1,79*,.,7,-4,.,.
CCS(=O)(=O)N1CCc2nc(-c3ccccc3)sc2C1,-25,-3,-111,121*,13,39*
CC(C)OC(=O)c1ccc2ccc(-c3ccccc3)nc2c1,.,-19,.,.,55*,24
Cc1ccc(NC(=O)c2nc(S(=O)(=O)Cc3ccccc3)ncc2Cl)cc1,24,46,95*,-95,-17,-10
CC(=O)Nc1nc2n(n1)C(c1ccc(F)cc1)C=C(c1ccccc1)N2 (configuration not stated),5,133*,-1,1,-7,.
COc1ccc(N(C(=O)c2ccc(S(=O)(=O)N3CCCC3)cc2)C2C=CS(=O)(=O)C2)cc1 (configuration not stated),4,-3,11,-10,6,40*
CCCNC(=O)C1(C)CCCN(C(=O)c2ccc3c(c2)CCO3)C1 (configuration not stated),.,1,.,.,0,0
O=C(Nc1cccc(C(=O)O)c1)/C(=C\C=C\c1ccccc1)NC(=O)c1ccccc1,-1,.,-3,3,.,0
COC(=O)Nc1snnc1C,4,27,1,1,1,.
COc1ccc(N(C(=O)CCl)C(C(=O)NC2CCCCC2)c2cccnc2)cc1 (configuration not stated),62*,.,87*,-87,.,-10
CC(C)NC(=O)N1[C@H](C#N)[C@@H](c2ccc(-c3ccc(F)cc3)cc2)[C@@H]1CO,.,76*,.,.,1,.
CCNC(=S)N/N=C/c1cc(C)n(-c2ccc(Cl)cc2)c1C,-9,.,-90,86*,.,1
CCOc1ccc(N=C(C)C2=C(O)c3ccccc3C2=O)cc1,-14,.,-73,.,.,39*
COc1ccc2cc(-c3ccccc3)c(=O)oc2c1,-33,-16,-61,36,3,42*
COc1ccc(-n2nnnc2S(=O)(=O)Cc2ccc(C(=O)O)cc2)cc1,27,6,9,-7,5,.
N#CCc1ccc(NC(=O)Nc2cccc(Cl)c2)cc1,-16,-19,-86,83*,0,.
Nc1nc(-c2ccc(NC(=O)c3ccco3)cc2)cs1,76*,-2,10,-6,-67,42*
CCCCSc1nnc(-c2ccc(OC)cc2)n1C,-12,-3,-38,47,56*,.
CN1CCN(Cn2cc(/C=C/C(=O)c3ccccc3)c3ccccc32)CC1,-42,25,-91,?,62*,.
COc1ccc(S(=O)(=O)N2CCC(NC(=O)C3CCCCC3)CC2)cc1,46*,-8,1,.,-6,-1
COc1cccc(OCC(=O)NC2CCCCC2)c1,-24,0,-23,23,14,13
O=C(CCc1ccc(S(=O)(=O)N2CCOCC2)cc1)Oc1ccccc1,-5,.,5,-2,-1,.
CCCC#Cc1cnc2c(c1)C(=O)N([C@H](C)CO)C[C@@H](C)[C@H](CN(C)C(=O)c1cccc(F)c1)O2,.,-4,.,.,-2,.
Cc1nn(C)c(C)c1S(=O)(=O)N(CC(=O)Nc1ccccn1)c1ccc(C(C)C)cc1,3,4,12,-20,-1,-2
C(=C\c1nc2ccccc2[nH]1)/c1ccccc1,25,.,-2,.,-46,.
C/C(=N\NC(=O)c1cccc(Br)c1)c1ccccn1,71*,15,58,-56,-37,0
COc1cc(C2NC(=O)NC(C)=C2C(=O)OC2CCCCC2)cc(Cl)c1O (configuration not stated),-16,9,-6,4,-2,1

# Assay outcomes: PubChem, Broad Institute
